Assay outcomes: PubChem, several laboratories
Shown are actives, neighbours in structure and some others; about 5.4% of the full set was active somewhere.
beta cell repl = induces beta-cell replication in MIN6 cells; 330,000 tested, 0.29% active; MIN6 cells proliferation, ATPlite luminescence, 48 h; cells starved in 0.2% serum; 100% = growth in 10% serum; proliferation, % at 10 µM;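 active = compounds whose signal lies at least 3.5 SD above the mean of all wells on their plate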
JMJD2C inh = human JMJD2C demethylase inhibition | GST-JMJD2C(1-420) H3K9me3 demethylation, DELFIA europium | Q9H3R0 | 330,000 tested, 0.069% active | AID 2099 | inhibition, % at 2.35 µM;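 active = more than half of a compound's replicate wells show inhibition beyond 50%, single wells judged on their own value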;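 note: signal counts dimethyl H3K9 product captured on neutravidin plate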
Target sequence (Q9H3R0 1-420 limits assumed): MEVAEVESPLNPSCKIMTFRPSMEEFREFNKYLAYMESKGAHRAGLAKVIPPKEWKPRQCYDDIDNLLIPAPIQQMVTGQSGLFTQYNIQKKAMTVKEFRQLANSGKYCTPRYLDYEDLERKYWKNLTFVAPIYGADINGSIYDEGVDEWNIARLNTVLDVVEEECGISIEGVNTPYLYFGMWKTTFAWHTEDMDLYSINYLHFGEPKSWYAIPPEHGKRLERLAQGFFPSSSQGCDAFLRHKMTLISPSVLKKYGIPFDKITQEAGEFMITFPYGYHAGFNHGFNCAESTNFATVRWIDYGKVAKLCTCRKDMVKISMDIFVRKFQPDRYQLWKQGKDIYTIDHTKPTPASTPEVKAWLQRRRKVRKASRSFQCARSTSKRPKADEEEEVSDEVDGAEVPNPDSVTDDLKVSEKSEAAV
M18AAP inhibitor = PfM18AAP enzyme inhibition; recombinant PfM18AAP, H-Glu-NHMec fluorogenic cleavage; AID 1822; inhibition, % at 7.35 µM; 290,000 tested, 1.2% active;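 active = inhibition above the campaign mean inhibition over all tested compounds plus 3 SD, cut at about 28% in these data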
Granule exo inh = blocks lytic granule exocytosis; 360,000 tested, 0.66% active; AID 651702; TALL-104 LAMP-1 surface exposure, flow cytometry; cells stimulated with thapsigargin and PMA; inhibition, % at 10 µM;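 active = inhibition above about 55%, limit read from the data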
ALR inh = inhibitors of human sulfhydryl oxidase ALR. P55789. purified ALR, DTT oxidation, H2O2 HRP-luminol luminescence. inhibition, % (no concentration beside the values). 290,000 tested, 3.8% active. AID 485317;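 active = mean replicate inhibition above about 79%, with every replicate also reaching it, limit read from the data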
Target sequence (P55789 whole entry, looked up): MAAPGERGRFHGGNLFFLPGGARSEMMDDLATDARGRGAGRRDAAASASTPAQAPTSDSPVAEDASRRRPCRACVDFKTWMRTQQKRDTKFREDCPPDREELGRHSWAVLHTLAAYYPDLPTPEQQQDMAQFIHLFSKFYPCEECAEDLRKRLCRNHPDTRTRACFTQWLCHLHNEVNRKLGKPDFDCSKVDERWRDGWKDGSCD
SMARCA2 act = SMARCA2 function activation, primary screen; MG213 cells, MMTV-luciferase reporter, dexamethasone, overnight; AID 652017; activation, % at 9.1 µM; 370,000 tested, 1% active; in the data active = activation above about 7.8%
Each line names hits and unclear results; the compound was inactive in the other large screens.

CON(Cc1ccccc1)S(=O)(=O)c1ccccc1Br	none (no result: beta cell repl, JMJD2C inh, M18AAP inhibitor, Granule exo inh, ALR inh)
O=C1NN(c2ccc(Cl)cc2)C(=O)/C1=C\c1ccc(-c2cccc(C(=O)O)c2)o1	none (no result: beta cell repl, JMJD2C inh, ALR inh)
Cc1ccc2c(c1)C(N1CCCC1=O)CC(c1ccco1)N2 (configuration not stated)	Granule exo inh 87 (no result: ALR inh)
Nc1cc(C(F)(F)F)ccc1C(=O)O	ALR inh 97 (no result: JMJD2C inh)
Cn1cnnc1SCC(=O)Nc1ccc(S(N)(=O)=O)cc1	ALR inh 93.5
CCOC(=O)C(=O)NNc1ccc(C)cc1	ALR inh 100
CCCCCC(=O)N/N=C/c1ccc(N(C)C)cc1	ALR inh 90
O=C(Nc1nnc(-c2ccc(F)cc2)o1)c1ccco1	ALR inh 96 (no result: M18AAP inhibitor)
Cc1onc(-c2ccccc2Cl)c1C(=O)NC(=S)Nc1ccccc1C(N)=O	ALR inh 95
COC(=O)c1ccc(CNC(=O)CSc2nc3ccccc3[nH]2)cc1	none
COC(=O)C1=C(C)NC(=S)NC1c1cccc(OC)c1 (configuration not stated)	none (no result: beta cell repl, JMJD2C inh, M18AAP inhibitor, Granule exo inh, ALR inh)
CCC(CC)C1C(C#N)=C(N)Oc2cc(C)oc(=O)c21 (configuration not stated)	none
Nc1ccc(Oc2ccc3c(c2)OCO3)cc1	ALR inh 98.9
CCOC(=O)C(=O)NNc1ccc(Cl)cc1	ALR inh 100
COCc1cccc(-c2cc(C(=O)OC)c3n(c2=O)CCC3)c1	none (no result: beta cell repl, JMJD2C inh, M18AAP inhibitor, Granule exo inh, ALR inh)
Cc1ccc(CSc2nc3c(c(SCC(=O)O)n2)CCCC3)cc1	ALR inh 97
Cc1ccc(Oc2ccc(S(=O)(=O)Nc3ccc(C(=O)O)cc3)cc2)cc1	ALR inh 98 (no result: JMJD2C inh, M18AAP inhibitor)
CCOC(=O)C1=C(C)NC(=O)C1CC(=O)Nc1ccccc1 (configuration not stated)	ALR inh 96 (no result: Granule exo inh, SMARCA2 act)
O=C(CN1CCN(Cc2ccccc2)C1=O)NCc1ccc(Cl)cc1	none
N#Cc1ccc(NC(=O)CSc2nc3[nH]c(=O)cc(O)c3s2)cc1	ALR inh 99 (no result: M18AAP inhibitor)
COC(=O)c1ccc(NC(=S)NNC(=O)c2ccccc2)cc1	ALR inh 92
COc1ccc(C2Nc3cccc4cccc(c34)N2)cc1	none
COc1ccc(NC(=O)/C=C2\SC(=O)NC2=O)cc1	ALR inh 97.0
N#Cc1[nH]nc2nc[nH]c(=O)c12	none (no result: beta cell repl, JMJD2C inh, M18AAP inhibitor, Granule exo inh, ALR inh)
O=C(Nc1cc(Cl)ccc1F)C1CCCN1S(=O)(=O)c1cccc2cccnc12 (configuration not stated)	none (no result: beta cell repl, JMJD2C inh, M18AAP inhibitor, Granule exo inh, ALR inh)
COc1ccccc1N1CCN(/N=C/c2cc(OC)c(O)c(OC)c2)CC1	ALR inh 99
COc1ccc(S(=O)(=O)Nc2c(C(=O)O)[nH]c3ccccc23)cc1	ALR inh 91
CCc1cc(=O)[nH]c(SCc2ccc(C)cc2)n1	none
Cc1ccsc1C(=O)NCCc1nnc2ccccn12	SMARCA2 act 7.8
Cc1oc2c(c1C(=O)c1ccccc1)C(=O)C(=O)c1ccccc1-2	Granule exo inh 102
Cc1cccc(-n2c(-c3ccncc3)n[nH]c2=S)c1	ALR inh 91.5
COC(=O)C1=C(C)N(C)C(=NCc2ccccc2C(F)(F)F)NC1c1cccc(F)c1 (configuration not stated)	none (no result: beta cell repl, JMJD2C inh, M18AAP inhibitor, Granule exo inh, ALR inh)
O=C(CSc1ncn[nH]1)NCc1ccccc1Cl	M18AAP inhibitor 29.1
CCOc1cc(/C=N/NC(=O)c2cccc(S(=O)(=O)N3CCCC3)c2)ccc1OCC(=O)N(C)C	none (no result: M18AAP inhibitor)
C=CCn1c(COc2ccccc2)nnc1SCC(=O)c1ccc(-c2ccccc2)cc1	none (no result: beta cell repl, JMJD2C inh, M18AAP inhibitor, Granule exo inh, ALR inh)
Cc1[nH]cnc1/C=N\NC(=O)c1cccc(S(=O)(=O)N(C)C)c1	none (no result: beta cell repl, JMJD2C inh, M18AAP inhibitor, Granule exo inh, ALR inh)
CSc1nsc(SCC(=O)Nc2ccc(O)c(C(=O)O)c2)n1	ALR inh 82
Cc1ccccc1CNC(=O)C1CCCN(c2ncccn2)C1 (configuration not stated)	none (no result: beta cell repl, JMJD2C inh, M18AAP inhibitor, Granule exo inh, ALR inh)
CCCCCCCCN1C(=O)[C@@H](CC(=O)NCCCN2CCCC2=O)C[C@@]2(C(=O)OC)C1=C[C@H](C1CCCC1)O[C@@H]2C	none (no result: beta cell repl, JMJD2C inh, M18AAP inhibitor, Granule exo inh, ALR inh)
O=C1CC(c2ccccc2)CC(O)=C1C=NCC1CCCO1 (configuration not stated)	none
CCOc1cc(/C=N/n2c(C)nnc2C)ccc1O	ALR inh 94
Cc1occc1C(=O)N/N=C/c1ccc(N(C)C)cc1	ALR inh 94
C=CCN(CC=C)Cc1c(O)ccc2c1oc(=O)c1ccccc12	JMJD2C inh 78.6
Cc1ccc(-n2c(SCC(=O)C(C)(C)C)nnc2-c2cccc(C)c2)cc1	none (no result: beta cell repl, JMJD2C inh, M18AAP inhibitor, Granule exo inh, ALR inh)
O=C(Nn1cnnc1)c1ccc(Cl)cc1[N+](=O)[O-]	none (no result: ALR inh)
Cc1cccc(NC(=S)NCCC(C)C)c1	ALR inh 92
O=C(NC1CCCCC1)C1CCCN(S(=O)(=O)c2cnc[nH]2)C1 (configuration not stated)	none
CCc1ccc(NC(=O)CSc2nc(O)cc(=O)n2C2CCCC2)cc1	ALR inh 99
CCCN1CCN(CCCNC(=O)c2cc3c(s2)-c2ccccc2OC3)CC1	none
CCOC(=O)Nc1ccc2c(c1)N(C(=O)CCN(CC)CC)c1ccccc1CC2	none
COc1cc(/C=N/N2CCCCC2)cc([N+](=O)[O-])c1O	ALR inh 98
CC1(C)CC(=O)C2=C(C1)OC(N)=C(C#N)C2c1cccs1 (configuration not stated)	ALR inh 95.7
CCc1nc2ccc(C(=O)Nc3cccc(OC)c3)cn2c1N(C)Cc1ccc(OC)cc1	none (no result: beta cell repl, JMJD2C inh, M18AAP inhibitor, ALR inh)
CCCC(=O)N1CCCC1(C)C(=O)Nc1ccc(-n2cncn2)cc1 (configuration not stated)	none (no result: beta cell repl, JMJD2C inh, M18AAP inhibitor, ALR inh)
Nc1nc(-c2ccccc2Br)cs1	ALR inh 98
COCCCNC(=O)C[C@H]1C[C@@]2(C(=O)OC)C(=C[C@H](C(C)(C)C)O[C@@H]2C)N(Cc2ccco2)C1=O	none (no result: beta cell repl, JMJD2C inh, M18AAP inhibitor, Granule exo inh, ALR inh)
COc1cc(NCc2ccccc2)c2ncn(C(C)C)c2c1	ALR inh 98 (no result: M18AAP inhibitor)
Oc1oc(-c2ccco2)nc1C=Nc1cccc(Cl)c1	ALR inh 96
CCOC(=O)[C@@]12CCCC3=C1N(CCC3)C(=O)[C@H]2CC(=O)NCc1ccccc1	none (no result: beta cell repl, JMJD2C inh, M18AAP inhibitor, Granule exo inh, ALR inh)
O=C1CN(S(=O)(=O)c2ccc(F)cc2)c2ccccc2N1	none
CN(C)/C=N/c1nc(-c2ccc3ccccc3c2)cs1	none
COc1ccc(C2=Nn3c(nnc3-c3cccnc3)SC2)cc1OC	none (no result: M18AAP inhibitor, ALR inh)
COc1ccc(CN2C(=O)COc3ccccc3C2c2nnnn2C2CCCCC2)cc1 (configuration not stated)	none (no result: beta cell repl, JMJD2C inh, M18AAP inhibitor, Granule exo inh, ALR inh)
Cc1ccc(-c2cc(C(=O)NN=Cc3cc(Br)ccc3O)[nH]n2)cc1C	none (no result: beta cell repl, JMJD2C inh, M18AAP inhibitor, Granule exo inh, ALR inh)
CCOC(=O)COc1ccc(Oc2nc(C)cc(OC)n2)nn1	SMARCA2 act 7.8
CCCC(C)C(=O)NC1CCCCN(Cc2ccccc2C)C1=O (configuration not stated)	none (no result: beta cell repl, JMJD2C inh, M18AAP inhibitor, Granule exo inh, ALR inh)
COc1ccc(S(=O)(=O)Oc2ccc3ccccc3c2)cc1	none
